Shown are actives, neighbours in structure and some others; about 8.1% of the full set was active somewhere.
SW480 rereplic = A quantitative high throughput screen for small molecules that induce DNA re-replication in SW480 colon adenocarcinoma cells; actives 1.8% (n = 340,000); SW480 DNA re-replication, Hoechst DNA content imaging, 48 h; AID 624297, 2012; Potency, µM (doses to about 46.1 µM), most hits filed as activators; note: nearly all actives have a fitted effect of over 55% in size
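Per well, 250 cells were exposed to pinned compound for 48 hr. Nuclear DNA was visualised with Hoechst (40 min, 37 C) and total object intensity recorded by fluorescence scanning.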
MCF10A rereplic = A quantitative high throughput screen for small molecules that induce DNA re-replication in MCF 10a normal breast cells; Potency, µM (highest dose often 46.1 µM), actives largely listed as activators; MCF 10A DNA re-replication, Hoechst nuclear intensity, 48 h; actives 2.9% (n = 350,000); note: nearly all actives have a fitted effect of over 50% in size
KB-V1 cytotox = qHTS assay for MDR1-selective chemotherapeutics: Primary screen using the drug-selected MDR subline cells KB-V1 | actives 3.4% (n = 400,000) | KB-V1 MDR cells viability, CellTiter-Glo, 72 h | Potency, µM (titrated, usually from 46.1 µM), actives largely listed as cytotoxic | AID 1347076, 2019; note: nearly all actives have a fitted effect of over 60% in size
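Readout: CellTiter-Glo luminescence, 10 min after addition. Cells: KB-V1 MDR subline, 72 h at 37 degrees C with compound. Analysis: corrected, normalized data fitted to concentration-effect curves.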
KB-3-1 tox = qHTS assay for MDR1-selective chemotherapeutics: Primary screen using the parental adenocarcinoma cell KB-3-1. Potency, µM (series often up to 46.1 µM), hits mostly cytotoxic. actives 1.4% (n = 400,000). KB-3-1 viability, CellTiter-Glo ATP luminescence, 72 h; note: nearly all actives have a fitted effect of over 60% in size
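72 h, 37 °C compound treatment of KB-3-1 parental cells; CellTiter-Glo added, 10 min, luminescence read. Data corrected against DMSO-only plates and normalized before curve fitting.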
ELG1 DNA repair = qHTS screen for small molecules that inhibit ELG1-dependent DNA repair in human embryonic kidney (HEK293T) cells expressing luciferase-tagged ELG1; AID 504467, 2011; actives 2.3% (n = 330,000); HEK293T ELG1-luciferase reporter, luminescence, 16 h; DNA damage induced by 5-fluorouridine; Potency, µM (top dose mostly 46.1 µM), usual class: inhibitors; note: nearly all actives have a fitted effect of over 55% in size
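DMSO vehicle served as the neutral condition. Each well held 2,000 cells given 5-fluorouridine plus compound; after 16 hr at 37 °C/5% CO2, ONE-Glo was added and luciferase measured 30 min later.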
Numbers stand for hits; 0 = inactive; ? = inconclusive; - = not tested or not shown; ! = not active in a repeat; [ ] = remark or other dose. Calls come from the whole dose curve; as a rule, active = well fitted curve in the direction sought with a large enough effect; inconclusive = small, poorly fitted or top-dose-only effect, or another doubt; inactive = no such curve, though single readings can be large; an effect the other way counts as inactive or inconclusive.

SMILES | SW480 rereplic | MCF10A rereplic | KB-V1 cytotox | KB-3-1 tox | ELG1 DNA repair
CC(=O)Nc1ccc(NC2=Nc3ccccc3N3C2=Nc2c(c(C)nn2-c2ccccc2)C3c2ccccc2)cc1 (stereo not drawn) | ? | ? | ? | 8.2µM | 2.82µM
c1ccc(CNc2c3c(nc4ncnn24)CCCC3)nc1 | 0[9.22 µM] | ? | 0 | 0 | ?
Cc1nc2sc(C(c3ccc(Cl)cc3)N3CCOCC3)c(O)n2n1 (stereo not drawn) | 0 | ? | 0 | 0 | 0
CCOc1ccc(-c2cn3c(n2)sc2cc(C(=O)NC4CCCc5ccccc54)ccc23)cc1 (stereo not drawn) | - | - | ? | 0 | -
C=CC[C@H](CC(=O)N[C@H](CO)Cc1ccccc1)C(=O)N[C@@H](COC(=O)[C@H](CC=C)CC(=O)OC(C)(C)C)Cc1c[nH]c2ccccc12 | 0 | 0 | 0 | ? | ?
CCc1ccc(NC(=O)c2cc3nc(-c4ccc(C)cc4)cc(C(F)(F)F)n3n2)cc1 | - | - | 0 | 0 | -
CC(C)(C)Nc1nc(Oc2ccc(=O)n(-c3ccccc3)n2)nc(N2CCOCC2)n1 | 0 | 0 | ? | ? | 0
CCN1/C(=C\c2ccc3cc(C)ccc3[n+]2CC)Sc2cc(C)c(C)cc21 | 0 | ? | 0 | ? | ?
c1ccc(-c2csc(=Nc3cccnc3)n2CC2CCCO2)cc1 (stereo not drawn) | 0 | ? | ? | 0 | ?
COc1cccc(-c2nc(-c3ccc(-c4ccccc4)nc3OC)no2)c1 | - | - | 0 | 0 | -
Nc1ccccc1OC1=NS(=O)(=O)c2ccccc21 | - | - | 0 | ? | -
COc1ccc(CCNC(=O)CSc2nnc(-c3ccccc3)o2)cc1OC | 0 | 0 | 20.6µM | 0 | 0
O=C(Nc1ccccc1)N1CCC(c2nc(-c3ccc(S(=O)(=O)N4CCOCC4)cc3)no2)CC1 | 5.8µM | 1.8µM | 4.1µM | 4.6µM | ?
N#C/C(=C\c1cc2ccccc2nc1N1CCOCC1)C(=O)Nc1ccc(N2CCOCC2)cc1 | 0 | 0 | ? | 0 | 12µM
COc1cc(OC)cc(-c2sc3ccc(OC)cc3c2-c2ccc(O)cc2)c1 | 0 | 0 | 0 | 0 | ?
COc1ccc(CNS(=O)(=O)c2ccc(Br)s2)cc1 | 0 | 0 | 0 | 0 | 0
O=C(CN1CCN(C(=O)CNC(=O)c2ccc(-c3ccccc3)cc2)CC1)Nc1ccccc1Cl | - | - | 8.2µM | ? | -
CCCCn1c(N)c(S(=O)(=O)c2ccc(C)cc2)c2nc3ccccc3nc21 | 0.65µM | 3.7µM | ? | ? | ?
CC1CC(C)CN(C(=O)/C(=C\c2ccccc2)c2ccccc2)C1 (stereo not drawn) | 0 | 21µM | 8.2µM | ? | 0
CCOc1ccc(-n2cc(C(=O)Nc3ccccc3OCC)c3cc(OC)c(OC)cc3c2=O)cc1 | - | - | 0 | 0 | -
CCC(C)(C)c1ccc(OCCCC[n+]2cccc(C)c2)c(C(C)(C)CC)c1 | ? | ? | 0 | 3.26µM | 7.3µM
COc1ccccc1C1C=C(c2ccc(F)cc2)Nc2nc(-c3ccc(Cl)cc3)nn21 (stereo not drawn) | - | - | 0 | 0 | -
NS(=O)(=O)c1ccc(N2N=C(c3ccccc3)CC2c2cccc(Cl)c2)cc1 (stereo not drawn) | 3.7µM | ? | 0 | 0 | 0
O=C(NC1CCCC1)C(c1ccsc1)N(Cc1ccccc1)C(=O)Cc1cccs1 (stereo not drawn) | 0 | 0 | 4.6µM | 0 | 0
N#Cc1cccnc1N1CCN(C(c2ccnc3ccccc23)c2nnnn2-c2ccc3c(c2)OCCO3)CC1 (stereo not drawn) | - | - | ? | 0 | -
SMILES | SW480 rereplic | MCF10A rereplic | KB-V1 cytotox | KB-3-1 tox | ELG1 DNA repair
Cc1ccccc1OCC(O)CNC1CCC(NCC(O)COc2ccccc2C)CC1 (stereo not drawn) | 4.1µM | ? | 18µM | 3.3µM | ?
COCCNC(=O)c1cccc(-n2c(C)nc3cccnc32)c1 | - | - | 0 | 0 | -
COc1ccc(CC(=O)N2CCC(Nc3nc4ccccc4n3Cc3ccc(F)cc3)CC2)cc1 | 0[9.22 µM] | 0 | ? | 0 | 20.6µM
CC(=O)c1cc(-c2ccccc2)n(CC(=O)N2CCC(C)CC2)c1C | 0 | 0 | 5.8µM | 0 | 0
Cc1ccc(S(=O)(=O)N2CCN(c3nc(-c4ccc(CN5CCOCC5)s4)nc4ccccc34)CC2)cc1 | - | - | ? | 0 | -
Cc1ccc(CNC(=O)C2CCCN(S(=O)(=O)c3c(C)noc3/C=C/N(C)C)C2)cc1 (stereo not drawn) | 0 | 15µM | 0 | 0 | 0
CC(=O)Nc1ccc(S(=O)(=O)NC2=C(N3CCN(Cc4ccccc4)CC3)C(=O)c3ccccc3C2=O)cc1 | ? | ? | 18µM! | ? | ?
CCC1(C)CC2(CCCN(CCC(=O)c3ccccc3)C2)CCO1 (stereo not drawn) | 0 | 21µM | 0 | 0 | 0
CCOC(=O)c1c(C)nc2ccc(C)cn12 | 0 | ? | 0 | ? | 0
O=C(c1ccc2c(=O)n(CCc3ccccc3)c(=O)[nH]c2c1)N1CCN(c2ccccc2)CC1 | 0 | 0 | 0 | ? | 0
O=C(CCCN1C(=O)/C(=C/c2ccccc2OC(F)F)SC1=S)Nc1cccnc1 | ? | 23.1µM | ? | ? | 20.6µM
Cc1c(Cl)c([N+](=O)[O-])nn1CCCC(=O)N1CCN(c2ccccc2)CC1 | 0 | 0 | 0 | 0 | 0
Cc1ccc(Oc2ncccc2NC(=O)CC2(CC(=O)O)CCCC2)c2c1CCC2 | 0 | ? | 0 | 0 | 0
CC1(C)Cc2c(sc(NC(=O)c3ccco3)c2C#N)C(C)(C)N1 | 0 | 0 | 18.4µM | 0 | 0
Nc1nc(N)c2c(OCC3CCN(Cc4ccccc4F)CC3)cccc2n1 | - | - | ? | 0 | -
C/C(=N\Nc1cc(Cl)nc(C)n1)c1ccccc1 | 0 | 0 | 0 | ? | ?
O=C1CC(N2CCN(c3nc4ccccc4s3)CC2)C(=O)N1c1cccc(F)c1 (stereo not drawn) | 0 | 0 | 0 | 18.4µM | 0
NC(CCc1ccccc1)c1csc(Nc2ccc(C(=O)c3ccccc3)cc2)n1 (stereo not drawn) | - | - | 0 | ? | -
CCCCCOc1ccc(Br)cc1CSC(=N)N | ? | ? | 9.2µM | 12µM | ?
CCN(CC)S(=O)(=O)c1cccc(C(=O)OCC(=O)C23CC4CC(CC(C4)C2)C3)c1 | 0 | 0 | 15µM | ? | ?
CC(=O)Nc1ccc(-c2ccnc3c2CC(C(=O)NCCc2ccccc2)O3)cc1 (stereo not drawn) | - | - | 0 | 0 | -
COc1ccc(CN2CCN(Cc3ccc(C(F)(F)F)cc3)CC2)c(OC)c1 | 16µM | 0 | 0 | 0 | 0
Cc1nn(-c2cc(C(F)(F)F)ccc2Cl)c2nc(C(Cl)(Cl)Cl)[nH]c(=O)c12 | 0 | ? | 0 | 0 | 21µM
CCCCN(C)S(=O)(=O)c1cc2c3c(c1)CCC(=O)N3CCC2 | 0 | 0 | 0 | 0 | 0
O=C(CSc1nnc(-c2ccccc2F)o1)N1CCc2ccccc21 | - | - | 0 | 0 | -
SMILES | SW480 rereplic | MCF10A rereplic | KB-V1 cytotox | KB-3-1 tox | ELG1 DNA repair
Cc1ccc2nc(Cl)c(/C=N/NC(=O)CN3CCOCC3)cc2c1 | 0 | 0 | 0 | 0 | -
COC(=O)c1cccc(NC(=O)c2nn(C(C)C)c(=O)c3ccccc23)c1 | 0 | 0 | 0 | 0 | 0
Clc1ccc(C2=Nn3c(nnc3-c3n[nH]c4c3CCC4)SC2)cc1Cl | ? | ? | 4.61µM | ? | ?
Cn1nccc1C(=O)Nc1ccc(OC(=O)c2ccnn2C)cc1 | 0 | 0 | 0 | 0 | 23.1µM
O=C(CSc1oc(-c2ccco2)nc1S(=O)(=O)c1ccc(Br)cc1)c1ccc(Cl)cc1 | - | - | 0 | 0 | -
Cc1nc(Cc2nnc(SC(C)C(=O)Nc3ccccc3)o2)cs1 (stereo not drawn) | - | - | 0 | 0 | -
C[C@H](CO)N1C[C@H](C)[C@@H](CN(C)S(=O)(=O)c2ccccc2)Oc2ccc(NC(=O)C3CC3)cc2C1=O | 0 | 0 | 0 | 0 | 18.3µM
